# Experimental data as given in PubChem BioAssay (NCI).
# About 83,000 compounds went through this panel and 20% of them were active in at least one assay; those are over-represented in the sample as a whole.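 Each cell line was grown in a 96-well plate and treated with one concentration of compound for 48 hours. Values below 10 were considered active.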 Unmarked numbers belong to inactive results. Calls of active or inactive are those of the source.
# Legend:
# Assay in all cases: NCI-60 one-dose screen, 48 h (100 = growth as untreated, 0 = no growth, -100 = all killed)
# Conditions in all cases: 10 µM unless noted
# [1] = test system: SR leukemia
# [2] = test system: RPMI-8226 leukemia
# [3] = test system: OVCAR-8 ovarian
# [4] = test system: OVCAR-5 ovarian
# [5] = test system: OVCAR-4 ovarian
# [6] = test system: SK-OV-3 ovarian
# [7] = test system: IGROV1 ovarian
# [8] = test system: OVCAR-3 ovarian
# [9] = test system: HS 578T breast
# [10] = test system: NCI/ADR-RES ovarian
Structure (SMILES),growth [1],growth [2],growth [3],growth [4],growth [5],growth [6],growth [7],growth [8],growth [9],growth [10]
O=C1c2ccc3c4c(ccc(c24)C(=O)N1CCCNCc1ccccc1F)C(=O)N(CCCNCc1ccccc1F)C3=O,-37.8% (active),-32.2% (active),-17.4% (active),-23% (active),-98.4% (active),-21.8% (active),-57.7% (active),-63% (active),-23.7% (active),-18.4% (active)
COc1ccc(C/C(=C(\C)c2ccc(OCCN3CCCC3)cc2)c2ccc(OCCN3CCCC3)cc2)cc1,-32.6% (active),-20.6% (active),64.9%,77.8%,81.5%,90.8%,64.1%,29%,66.7%,78.3%
Fc1ccc(-c2cn3c(nc4ccccc43)c(-c3ccccc3)n2)cc1,91.5%,111%,73.7%,111%,67.1%,105%,81.8%,111%,76.7%,89.3%
O=[N+]([O-])CC(c1ccccc1F)c1c[nH]c2ccccc12 (stereo not given),30.2%,76%,78%,96%,97.3%,119%,68.6%,77.9%,77.2%,48.2%
N/C(=N\C(N)=N\c1nc2ccccc2s1)c1cccc(Cl)c1,16.6%,80.8%,70.8%,111%,71.5%,98.3%,75.9%,99.2%,97%,77.4%
Nc1ccccc1NC(=O)c1ccc(-n2nc(-c3ccccc3)c3ccccc32)cc1,48.6%,-8.09% (active),62.6%,87.1%,77%,107%,68.5%,72.6%,83.5%,54%
C/C=C(\C)C(=O)NC1=CC[C@@]2(C)C(=CCC3C2CC[C@@]2(C)C3CC[C@@H]2C(C)N(C)C)C1=O (stereo not given in full),27.7%,3.85% (active),65.9%,85.8%,1.84% (active),114%,40.4%,29.3%,56.8%,55.7%
OCc1cnccc1NCCCOc1ccccc1,99.9%,100%,102%,113%,102%,114%,110%,107%,98.7%,102%
CC1(C)NCCC[C@]2(C)[C@H]3CC(=O)[C@H]4[C@@H]5C[C@](C)(CO)CC[C@]5(C)CC[C@@]4(C)[C@]3(C)CC[C@@H]12,82%,95%,114%,98.3%,92%,110%,98.1%,89.8%,99.4%,105%
CCCOC(=O)N[C@H]1CCc2c(Cl)c(OC)c(OC)c(OC)c2-c2ccc(SC)c(=O)cc21,4.56% (active),-2.97% (active),21.6%,44.7%,36.3%,38.3%,11.7%,-24.7% (active),9.75% (active),13.6%
O=C(/C=C(/C=C/c1coc2ccccc12)OB(F)F)/C=C/c1coc2ccccc12,48.8%,84.9%,87.7%,113%,107%,122%,97.5%,58.2%,91.4%,102%
O=S(=O)(NCCNc1nccc(-c2c(-c3cccc(F)c3)nc3sccn23)n1)c1ccc(Br)cc1,31.7%,58%,45.5%,83.6%,47%,77.3%,8.47% (active),62.4%,63.6%,61.8%
CCOC(=O)c1cc(C(=O)c2ccc(OC)cc2)n2ccc(/C=C/c3cc[n+](CC(=O)c4ccc(OC)cc4)cc3)cc12,-29.5% (active),10.4%,21.1%,87.1%,16.1%,109%,63.1%,60.9%,105%,98.1%
CN1C(N2CCN(S(=O)(=O)c3ccccc3)CC2)=NS(=O)(=O)c2ccccc21,32.2%,98.4%,80%,97.9%,111%,109%,-25.4% (active),101%,82.5%,99.7%
O=C1c2ccccc2C(=O)c2c([N+](=O)[O-])ccc(Cl)c21,54%,81.8%,75.2%,135%,62.2%,112%,71.5%,57.1%,98.8%,92.4%
CN1CCN(C(=O)[C@]23CCC(C)(C)C[C@H]2C2=CC[C@@H]4[C@@]5(C)C/C(=C/c6ccncc6)C(=O)C(C)(C)[C@@H]5CC[C@@]4(C)[C@]2(C)CC3)CC1,7.07% (active),7.22% (active),55.3%,86.9%,57.4%,77.6%,74.4%,47.2%,50.4%,56.3%
CN1[C@@H]2CC[C@H]1/C(=C\c1ccccc1)C(=O)/C2=C/c1ccccc1,19.2%,27%,-9.6% (active),98.4%,48.4%,79.1%,41.7%,14.4%,33.7%,10.7%
COc1cc2oc(-c3cccc(C(=O)Nc4ccccc4)c3)cc(=O)c2c(O)c1OC,95.7%,83.5%,15.4%,94.4%,-20.2% (active),15%,85.4%,70.1%,11.1%,79.1%
Cn1c(-c2c(N)n(CCCN3CCOCC3)c3nc(C#N)c(C#N)nc23)nc2ccccc21,-57.7% (active),5.09% (active),48.1%,82%,73.7%,93.6%,65.6%,65.5%,94.3%,78.6%
NS(=O)(=O)c1ccc(CCN2C(=O)c3cc(Cl)c(Cl)cc3C2=O)cc1,96%,104%,106%,108%,104%,113%,107%,109%,108%,105%
N#CC1C(C#N)C2c3ccccc3C=CN2C1C(=O)c1ccc(Br)cc1 (stereo not given),99.9%,110%,94.9%,98%,54.3%,108%,102%,109%,103%,94.7%
CC(=O)Nc1ccc(-c2ccc3c(c2)NC(=O)/C3=C\c2ccc[nH]2)cc1,36.5%,94.4%,99.8%,73%,102%,121%,96.6%,104%,110%,96.7%
COc1cc(/C(C)=C(\c2ccc(Cl)cc2)c2ccc(OCCN3CCCC3)cc2)ccc1F,-25.3% (active),14.7%,69.1%,74.8%,51.8%,108%,40.4%,63%,70.5%,69.9%
CC(C)N1C(=O)/C(=C2\SC(=S)N(C(C)C)C2=O)SC1=S,109%,92.9%,96.5%,88%,89.6%,113%,94.4%,98.4%,91.4%,95.7%
O=C1c2ccccc2CCC12OC2c1cn(-c2ccccc2)nc1-c1ccc(Cl)cc1 (stereo not given),70.4%,81.3%,94.5%,111%,99.2%,111%,95.1%,115%,93.3%,102%
CCN(CC)CCn1c(=O)c2cc(OC)c(OC)cc2c2ccc3cc4c(cc3c21)OCO4,-14.9% (active),3.16% (active),53.2%,64.9%,66.4%,32.8%,29%,62.4%,64.3%,29.9%
Cc1ccc(/C=N/NC(=O)CSc2nc3ccccc3c(=O)n2Cc2ccc(S(N)(=O)=O)cc2)cc1,49.4%,95.1%,93.6%,95.6%,106%,103%,96.2%,79.6%,88.5%,96.8%
